TRPV1 ag: HTS Assay for Compounds that Act as Agonists of the Vanilloid Receptor 1 | Transient receptor potential cation channel subfamily V member 1 (Homo sapiens), Q8NER1 | TRPV1-expressing cells, Fluo-8 calcium influx, agonist mode | activation, % at 8.33 µM | 320,000 tested, 0.19% active | AID 540275, 2011; in the data active = activation above about 80%; inconclusive = between about 30% and that limit
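Fluo-8 calcium influx in TRPV1-expressing cells, kinetic read (ex 480/em 520 nm). Compound added and read 3 min for agonist activity, followed by capsaicin at EC20 final and 2 min further read for enhancement.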
hERG WT inh: qHTS for Inhibitors of KCHN2 3.1: Wildtype qHTS; Voltage-gated inwardly rectifying potassium channel KCNH2 (Homo sapiens), Q12809; activity change, % at 1.84 µM; U2OS, BacMam KCNH2, thallium flux FluxOr; hits give low values; 340,000 tested, 0.37% active;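 active = maximum activity change below -70%; inconclusive = maximum activity change between -70% and -50%; inactive = maximum activity change above -50%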
Target sequence (Q12809 whole entry, looked up): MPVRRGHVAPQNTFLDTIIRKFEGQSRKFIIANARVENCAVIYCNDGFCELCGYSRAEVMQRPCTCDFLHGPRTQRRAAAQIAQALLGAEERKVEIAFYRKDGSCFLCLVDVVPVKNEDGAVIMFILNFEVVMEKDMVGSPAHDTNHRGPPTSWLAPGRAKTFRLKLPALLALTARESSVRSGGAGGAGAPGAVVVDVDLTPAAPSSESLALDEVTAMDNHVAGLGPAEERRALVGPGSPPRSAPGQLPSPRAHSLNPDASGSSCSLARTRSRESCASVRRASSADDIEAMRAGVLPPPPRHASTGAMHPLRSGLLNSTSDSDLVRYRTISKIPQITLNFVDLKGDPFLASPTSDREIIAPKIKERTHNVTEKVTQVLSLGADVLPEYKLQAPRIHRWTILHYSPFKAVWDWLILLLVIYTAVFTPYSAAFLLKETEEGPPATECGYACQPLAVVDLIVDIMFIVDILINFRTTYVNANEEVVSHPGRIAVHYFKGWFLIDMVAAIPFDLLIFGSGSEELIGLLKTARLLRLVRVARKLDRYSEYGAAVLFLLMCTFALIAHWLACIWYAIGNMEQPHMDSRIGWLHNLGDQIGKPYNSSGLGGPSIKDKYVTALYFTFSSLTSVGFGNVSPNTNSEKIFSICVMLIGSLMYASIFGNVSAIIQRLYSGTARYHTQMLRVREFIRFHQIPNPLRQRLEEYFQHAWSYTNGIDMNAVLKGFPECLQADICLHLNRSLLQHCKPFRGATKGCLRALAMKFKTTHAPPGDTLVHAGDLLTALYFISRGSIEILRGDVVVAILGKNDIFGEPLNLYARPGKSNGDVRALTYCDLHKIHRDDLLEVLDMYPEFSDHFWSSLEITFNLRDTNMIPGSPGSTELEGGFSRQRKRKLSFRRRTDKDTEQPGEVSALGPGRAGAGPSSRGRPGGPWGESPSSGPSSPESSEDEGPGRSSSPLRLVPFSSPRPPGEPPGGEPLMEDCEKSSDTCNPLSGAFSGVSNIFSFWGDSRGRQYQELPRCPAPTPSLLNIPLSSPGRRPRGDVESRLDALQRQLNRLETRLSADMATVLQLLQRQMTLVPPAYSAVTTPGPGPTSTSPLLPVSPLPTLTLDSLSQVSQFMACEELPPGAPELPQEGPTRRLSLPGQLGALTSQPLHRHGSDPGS
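U2OS cells transduced with wild-type KCNH2 virus are loaded with FluxOr dye for 45 min, and thallium flux is measured in kinetic reads before and after stimulation buffer. Rate constants are normalized to DMSO controls.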
KCNH2 3.1 block: qHTS for Inhibitors of KCHN2 3.1: Mutant qHTS; 340,000 tested, 0.95% active; U2OS KCNH2 3.1, thallium flux FluxOr; hits give low values; AID 720553, 2013; activity change, % (tested at about 1.8 µM);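 active = maximum activity change below -70%; inconclusive = maximum activity change from -70% to -50%; inactive = maximum activity change above -50%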;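 also: thallium influx rate constant from kinetic fluorescence after stimulation buffer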
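FluxOr-based Tl+ influx in U2OS cells transduced with KCNH2 3.1 virus; rate constants normalized to DMSO controls.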
TRPV1 PAM: HTS Assay for Compounds that Act as Potentiators of the Vanilloid Receptor 1 | Transient receptor potential cation channel subfamily V member 1 (Homo sapiens), Q8NER1 | TRPV1-expressing cells, Fluo-8 calcium influx, capsaicin EC20 potentiation | potentiation, % at 8.33 µM | 320,000 tested, 0.02% active | AID 540277, 2011; in the data active = potentiation above about 80%; inconclusive = between about 30% and that limit
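Cells expressing TRPV1 were dye-loaded with Fluo-8 and read kinetically: 10 s baseline, 3 min after compound (agonist portion), then 2 min after EC20 capsaicin (allosteric enhancer portion). Calcium-bound dye fluorescence at 480/520 nm.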
Large screens that a line does not name were inactive; ! = repeats disagree. Compounds with a hit are over-represented: about 1.2% of the library has one in this group of screens.

COc1ccc(C(=O)NC(C)CCc2ccccc2)cc1[N+](=O)[O-] (stereo not drawn)	none
CC(C)Oc1ccc(NC(=O)Oc2ccccc2)cc1	KCNH2 3.1 block -207
COc1cccc(CN2CCN(C3CCN(c4cccc(C)c4C)CC3)CC2CCO)c1 (stereo not drawn)	KCNH2 3.1 block -71.6
COC(=O)c1c(NC(=O)Cn2nc(C(F)F)cc2C(F)F)sc(C)c1C	KCNH2 3.1 block -75
COc1ccc([C@H]2[C@@H](C#N)[C@H](C#N)N3CCCN23)cc1	KCNH2 3.1 block -98.4
C[C@@H]1CCCCO[C@@H](CN(C)S(=O)(=O)c2ccc(F)cc2)[C@@H](C)CN([C@H](C)CO)C(=O)c2cc(NC(=O)c3ccccc3)ccc2O1	none (no result: TRPV1 ag, TRPV1 PAM)
O=C(Cn1[nH]c(=O)c2ccccc2c1=O)NCCN1C(=O)S/C(=C\c2ccccc2)C1=O	none (no result: TRPV1 ag, TRPV1 PAM)
CC(CCN1C(Nc2ccccc2)=NC[C@@H]1Cc1ccccc1)c1ccccc1 (stereo partly drawn)	KCNH2 3.1 block -82.1
CCN1C(=O)[C@H]2[C@@H](c3ccc(C(F)(F)F)cc3)N[C@]3(CCCN(Cc4ccc(Cl)cc4)C3=O)[C@H]2C1=O	none (no result: TRPV1 ag, TRPV1 PAM)
C[C@@H]1CN([C@@H](C)CO)C(=O)CCCn2nncc2CO[C@H]1CN(C)S(=O)(=O)c1ccc(-n2cccn2)cc1	none (no result: TRPV1 ag, TRPV1 PAM)
Cc1ccccc1CN1C(=O)/C(=C\c2ccc(C(=O)NCCN3CCOCC3)cc2)Sc2ccccc21	none
COC(=O)c1cn(CC(=O)N2CCCCCC2)c2ccccc12	none
O=C(N/N=C/c1ccccc1)c1n[nH]c2c1CCCC2	TRPV1 ag 83.3
S=C(NCc1ccccn1)Nc1ccc(Cl)cc1	hERG WT inh -199.2, KCNH2 3.1 block -196.5
CC(=O)N1CCN(S(=O)(=O)c2cccc(C(=O)NCc3ccc(F)cc3)c2)CC1	none (no result: TRPV1 ag, TRPV1 PAM)
CCOC(=O)c1c(C)[nH]c(C(=O)N/N=C/c2cc([N+](=O)[O-])ccc2O)c1C	KCNH2 3.1 block -70.1, TRPV1 PAM inconclusive
CCn1c(NCc2cc(Br)ccc2NS(=O)(=O)c2ccc(C)cc2)nc2ccccc21	KCNH2 3.1 block -81.9
COc1ccc(CN2CCN(Cc3c[nH]c4ccccc34)CC2)cc1	none
CCOC(=O)C1=C(O)/C(=C/c2cn(CC(=O)N3CCCC3)c3ccccc23)SC1=Nc1ccccc1	hERG WT inh -102
Cc1cc(C)n2nc(SCc3ccccc3C(=O)O)nc2n1	hERG WT inh -144, KCNH2 3.1 block -191
COc1ccc(NC(C)=[N+](C)CCNS(=O)(=O)c2ccc(Cl)cc2)cc1Cl	none
CCN1C(=O)CC(Sc2ccccc2C(=O)O)C1=O (stereo not drawn)	KCNH2 3.1 block -104.2
COC(=O)c1c(C)c[nH]c1C	none
CCCn1c(=S)[nH]c2sc3c(c2c1=O)CCCC3	hERG WT inh -85.2
O=c1cnc2ccccc2n1Cc1ccccc1	none (no result: TRPV1 ag, TRPV1 PAM)
CN(C)S(=O)(=O)N1C(=O)c2ccccc2C1=O	none
COc1ccc(/C=C/C(=O)OCC(=O)NCc2ccccc2)cc1OC	none
CCN(c1ccc(OC)cc1)c1ncnc2nc[nH]c12	TRPV1 PAM inconclusive
COC(=O)c1ccsc1NC(=O)CSc1nnnn1-c1ccccc1SC	KCNH2 3.1 block -88.4
O=C(NNC(=O)c1ccccc1O)c1cccc(Br)c1	KCNH2 3.1 block -80.7
Cc1onc(-c2ccccc2Cl)c1C(=O)NCc1nnnn1-c1ccc(F)c(F)c1	none (no result: TRPV1 ag, TRPV1 PAM)
COc1ccccc1-c1cn[nH]c1-c1ccc(O)cc1O	KCNH2 3.1 block -116
COc1ccc(/C=C2\Sc3ccc(C(=O)NC4CC4)cc3N(C)C2=O)cc1OC	none
Cc1c(Cl)cccc1NC(=O)CSc1nc(=O)n(CCCN2CCOCC2)c2c1CCCC2	none (no result: TRPV1 ag, TRPV1 PAM)
Cc1cc(F)c(F)c(C(=O)N2CCC(C)CC2)c1Cl	KCNH2 3.1 block -135
N=c1n(CC(=O)c2ccc([N+](=O)[O-])cc2)c2ccccc2n1Cc1ccc(Cl)cc1	none
COc1ccc(C(=O)OCc2c(-c3ccccc3)ncc3ccccc23)cc1	KCNH2 3.1 block -70 (no result: TRPV1 ag, TRPV1 PAM)
OCCNCc1ccc(OCc2ccc(Cl)cc2Cl)cc1	KCNH2 3.1 block -83.7
COc1ccc(CN2CCN(Cc3ccc(C(F)(F)F)cc3)CC2)c(OC)c1	KCNH2 3.1 block -101
COc1ccccc1Cc1nnnn1CC(=O)O	KCNH2 3.1 block -91.8
CC(CCN1CCC(n2nccc2NC(=O)c2ccccc2Cl)CC1)c1ccccc1 (stereo not drawn)	hERG WT inh inconclusive, KCNH2 3.1 block -98.6
O=C(N/N=C/c1ccsc1)c1ccccn1	none
Cc1cccc(CCNC(=O)C2CC(O)CN2C(=O)Nc2ccccc2)c1 (stereo not drawn)	none (no result: TRPV1 ag, TRPV1 PAM)
Nc1ncnc2c1ncn2[C@@H]1O[C@H](CNCc2ccccc2OCC(=O)N2CCCCC2)[C@@H](O)[C@H]1O	none (no result: TRPV1 ag, TRPV1 PAM)
C[C@@H]1CN([C@@H](C)CO)C(=O)CCCn2nncc2CO[C@H]1CN(C)C(=O)C1CC1	none (no result: TRPV1 ag, TRPV1 PAM)
Cc1cc(C)nc(NC(=O)/C=C/c2cccs2)c1	none
CCCCCCN1CCN(C2CN(Cc3ccc([N+](=O)[O-])cc3)S(=O)(=O)C2)CC1 (stereo not drawn)	hERG WT inh -96, KCNH2 3.1 block -112 (no result: TRPV1 ag, TRPV1 PAM)
CC(O)CNCCNCc1c(OCc2ccccc2)ccc2ccccc12 (stereo not drawn)	none
CC(C)CNS(=O)(=O)c1ccc(Br)cc1N1CCC[C@@H]1CO	none (no result: TRPV1 ag, TRPV1 PAM)
Cc1ccc(S(=O)(=O)N2CCOCC2)cc1NC(=O)COC(=O)CNC(=O)c1ccccc1	KCNH2 3.1 block -97.7
O=C(C[C@H]1C/C=C\CCC(=O)O[C@@H](c2ccccc2)CNC1=O)NCCO	none (no result: TRPV1 ag, TRPV1 PAM)
COc1cccc(-c2nc(CS(=O)(=O)CC(=O)Nc3c(C)cccc3C)c(C)o2)c1	KCNH2 3.1 block -104
O=C(N/N=C/c1ccccn1)c1ccc(N/N=C/c2ccccn2)cc1	none
CC(NC(=O)c1cccs1)c1ccccc1 (stereo not drawn)	KCNH2 3.1 block -95.1 (no result: TRPV1 ag, TRPV1 PAM)
CS(=O)(=O)N1CCC(C(=O)Nc2ccc(Cl)cc2Cl)CC1	KCNH2 3.1 block -71 (no result: TRPV1 ag, TRPV1 PAM)
C#CCOCCOCCOCCNc1nc(N2CCN(C(=O)Cn3cc(CCCCN)nn3)CC2)nc(N2CCN(C(=O)[C@H](C)n3cc(CCCN=C(N)N)nn3)CC2)n1	none (no result: hERG WT inh, KCNH2 3.1 block)
CCOc1cc(N2CCOCC2)c(OCC)cc1NC(=O)COC(=O)c1ccc([N+](=O)[O-])o1	none (no result: TRPV1 ag, TRPV1 PAM)
Nc1cccc2c1C(=O)N(CC(=O)NC13CC4CC(CC(C4)C1)C3)C2=O	hERG WT inh -105
Nc1ncc(CCN2CCOCC2)c(-c2ccc(F)cc2)n1	hERG WT inh -121
Cc1cc(C)c2nc(-c3ccccn3)cc(C(=O)NCc3cc(C)n(C)n3)c2c1	TRPV1 ag 87.5
